Tat export inh: E. coli Tat export inhibitors, primary screen, MC4100, TorA-mCherry reporter, fluorescence, single point | inhibition, % at 10 µM | hit rate 0.036% among 340,000;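 active = mean replicate inhibition at least 50% and at least half of replicates individually reaching 50%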;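 also: exported cargo escapes ClpAP degradation while cytoplasmic cargo is degraded and loses fluorescence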
phage Ecoli inh: growth loss of phage-infected E. coli, primary screen, RecBCD inhibitor project, absorbance, with phage, HTS; hit rate 0.26% among 360,000; inhibition, % at 11.9 µM; AID 651602, 2012; in the data active = inhibition above about 11%
AddAB inh: growth inhibition of E. coli expressing H. pylori AddAB, primary screen, AddAB inhibitor project, absorbance; inhibition, % at 11.9 µM; hit rate 0.29% among 330,000; AID 435030, 2010; in the data active = inhibition above about 12%
E coli growth-1: E. coli growth inhibition, primary screen, OD600; Escherichia coli growth, 23 h; stronger effect = lower value; OD600 absorbance (concentration not given with the values); hit rate 0.21% among 330,000; AID 1053175, 2014;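 active = OD600 absorbance below the run mean of sample wells minus 3.6 SD, in any replicate, cut at about 0.56 in these data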
E coli growth-2: E. coli V3065 growth inhibition, primary screen, counter-screen for AddAB inhibitor project, absorbance, OD600; 18 h; inhibition, % at 11.9 µM; hit rate 0.27% among 330,000;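 active = inhibition above the campaign's mean inhibition across all tested compounds plus 3 SD, cut at about 9.9% in these data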;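 also: uninfected addAB+ strain grown without phage in ampicillin broth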
Hits are given with their value; i = inactive; nt = no result given. Hits are enriched below; roughly 0.51% of the tested compounds scored in any of these assays.

SMILES	Tat export inh	phage Ecoli inh	AddAB inh	E coli growth-1	E coli growth-2
Oc1ccc(CN2CCc3ccccc3C2)c2cccnc12	i	i	i	0.471	i
COc1ccc(/C=C2\SC(=S)N(CCCC(=O)NNC(=O)c3ccccc3O)C2=O)cc1	i	i	i	nt	i
C[C@@]12C(=O)N(c3cccc(Cl)c3)C(=O)N1C1c3ccccc3OCC1C2c1ccccc1 (some centres not stated)	nt	nt	nt	i	nt
O=C(Nc1ccc(OC(F)(F)F)cc1)Nc1cccc([N+](=O)[O-])c1	i	i	i	0.39	i
CC(=NNC(=S)Nc1ccc(C)cc1)c1ccccn1	i	13	nt	nt	nt
COC(=O)[C@@]12CCCCN1C(c1ccc(-c3cc(C(C)=O)cs3)c(OC)c1)C1C(=O)N(C)C(=O)C12 (some centres not stated)	nt	nt	nt	i	nt
O=C(C=Cc1ccc(F)cc1)NC(=S)N1CCOCC1	nt	nt	nt	i	nt
Nc1ccccc1SCc1cn2cccnc2n1	i	i	i	i	i
CC(C)(C)OC(=O)CC1CC=CCC(CC(=O)N(CCO)Cc2ccccc2)C(=O)NC(Cc2c[nH]c3ccccc23)COC1=O (configuration not stated)	nt	nt	nt	i	nt
CC(C)Cc1ccc(CN2CCCC(NC(=O)c3ccnn3C)C2)cc1 (configuration not stated)	i	i	i	i	i
O=c1[nH]c2ccccc2n1CCCOc1ccccc1	i	i	i	i	i
CCOC(=O)C1C2COc3cc(OC)ccc3C2N2C(=O)c3cc(OC)ccc3NC(=O)[C@@]12C (some centres not stated)	nt	nt	nt	i	nt
Oc1ccc(Cl)c2cccnc12	i	i	nt	0.294	nt
O=C(CNC(=S)N(CCCN1CCOCC1)Cc1cccs1)N1CCCC1	i	i	i	0.54	i
Nc1ncnc2c1ncn2C1CC(O)C(COP(=O)(O)O)O1 (configuration not stated)	nt	nt	nt	i	nt
O=C(Nc1ccc(Cl)cc1)Nc1ccc2c(c1)N1CCN=C1S2	i	i	i	0.5	i
O=C1c2cc(Br)ccc2N(Cc2ccc(Br)cc2)S(=O)(=O)C1c1cc(Cl)c(Cl)cc1[N+](=O)[O-] (configuration not stated)	i	nt	i	nt	12
Cc1ccc(-n2[nH]c(C)c(C=Nc3ccc(S(=O)(=O)Nc4nccs4)cc3)c2=O)c(C)c1	nt	nt	13	i	i
COc1ccc2[nH]c(C)c(CCN3C(=O)OC(C)(C)C3(C)O)c2c1 (configuration not stated)	i	i	i	0.629	i
CC1=NN(C(N)=S)C(=O)C1N=Nc1cccc2ccccc12 (configuration not stated)	nt	nt	i	nt	14
CN1CCCCCC1=Nc1ccc([N+](=O)[O-])cc1	i	i	i	i	i
COC(=O)c1sc2ccccc2c1C(=O)OC	i	i	nt	i	nt
Cc1cccc(Nc2nc(NCc3ccco3)c3ccccc3n2)c1	i	i	i	0.432	i
CCCCNC(=S)Nc1ccc([N+](=O)[O-])cc1	i	i	i	0.52	i
CC1CN(C(C)CO)C(=O)c2cccc(NS(=O)(=O)c3ccccc3)c2OC1CN(C)CC1CCCCC1 (configuration not stated)	nt	nt	nt	i	nt
SMILES	Tat export inh	phage Ecoli inh	AddAB inh	E coli growth-1	E coli growth-2
CC(=O)OCc1c(COC(C)=O)[n+](=O)c2ccccc2n1[O-]	i	i	i	0.47	i
O=C1CCC(c2ccccc2)=NN1	i	i	i	i	i
Oc1ccc(CN2CCC(Cc3ccccc3)CC2)c2cccnc12	nt	i	nt	0.458	nt
COc1ccc(-n2c(Cc3cccn3C)nnc2SCC(=O)Nc2ccc(C(C)=O)cc2)cc1	56	i	i	i	i
O=[N+]([O-])c1cccc(/C=C/c2nc[nH]c2[N+](=O)[O-])c1	i	i	i	i	11
COC(=O)C(C)NC(=O)Nc1ccc(OC)cc1OC (configuration not stated)	nt	nt	nt	i	nt
COc1ccc(-n2c(Cc3cccn3C)nnc2SCC(=O)Nc2ccccc2)cc1	i	i	i	i	i
CC(C)(C)C1C=C(C(=O)NCc2ccccc2)OC(OCc2ccc(CO)cc2)C1 (configuration not stated)	nt	nt	nt	i	nt
O=C1C=C(c2ccc3c(c2)oc2ccccc23)CC(c2ccc(Cl)cc2)C1 (configuration not stated)	nt	nt	nt	i	nt
O=C(NCc1ccccc1Cl)C1CCN(S(=O)(=O)N2CCCCCC2)CC1	i	i	i	i	i
CCCCCCCN(c1ccccc1)[C@@H]1C[C@H]2CCCC(=O)N3CC[C@@H](C1)[C@@H]23	50.8	i	nt	nt	nt
CCOC(=O)c1c(-c2ccc(-c3ccccc3)cc2)csc1NC(=O)CNCCN(C)C	i	i	i	0.413	i
CC(=O)OCC(=O)[C@@]12OC3(CCCC3)OC1CC1C3CCC4=CC(=O)C=C[C@]4(C)[C@@]3(F)C(O)C[C@@]12C (some centres not stated)	nt	nt	nt	i	nt
C#CCCOC(=O)N1C2=NC(C(=O)OC)=C(C(=O)OC)C3Nc4ccccc4[C@]23CC1C(=O)OC (some centres not stated)	nt	nt	nt	i	nt
O=C(CSc1nnc(-c2ccccc2)n1-c1ccc(Cl)cc1)N/N=C/c1ccco1	i	i	i	nt	11
C=CCCC(Cc1ccc(F)cc1)C(=O)OCCNC(=O)C(CC=C)CC(=O)NC(CO)Cc1ccccc1 (configuration not stated)	nt	nt	nt	i	nt
CCCOc1ccc(/C=N/NC(=S)Nc2ccccc2[N+](=O)[O-])c(O)c1	nt	i	i	nt	11
O=C(O)c1ccccc1C(=O)Nc1ccc(S(=O)(=O)Nc2nccs2)cc1	i	i	i	i	11
CO[C@@]12[C@@H]3N[C@@H]3CN1C1=C(C(=O)C(N)=C(C)C1=O)[C@@H]2COC(N)=O	67.3	i	nt	nt	nt
O=C(O)CN1C(=O)/C(=C\c2cc(Br)ccc2OCc2ccc(Cl)cc2)SC1=S	i	i	nt	i	nt
O=C(c1cc(O)c(O)c([N+](=O)[O-])c1)c1ccccc1F	57	i	i	i	i
Cc1ccc(SC(CCN2CCC(C)CCC2=O)c2ccccc2)cc1 (configuration not stated)	nt	nt	nt	i	nt
COc1ccc(NC(=O)NNC(=O)c2cc3ccccc3cc2O)cc1	i	i	i	i	10.4
CCCCNC(=O)O[C@@H]1C[C@H]2CCCC(=O)N3CC[C@@H](C1)[C@@H]23	i	i	i	nt	i
O=C1C=C(c2ccc3cc[nH]c3c2)CC(c2ccc3c(c2)OCO3)C1 (configuration not stated)	nt	nt	nt	i	nt
O=[N+]([O-])c1ccc2c(c1)oc1ccccc12	i	i	i	i	i
CNCC1Oc2ccc(NC(=O)Nc3ccc4c(c3)OCO4)cc2C(=O)N(C(C)CO)CC1C (configuration not stated)	nt	nt	nt	i	nt
COc1ccc(NC(=O)NNC(=O)c2cc(C3CC3)nc3ccccc23)c(OC)c1	i	i	i	i	i
CN1C(=O)C(N=Nc2ccc([N+](=O)[O-])cc2)SC1=S (configuration not stated)	i	i	nt	0.45	nt
O=C(NC(Cc1ccccc1)C(=O)O)c1c(F)c(F)c(F)c(F)c1F (configuration not stated)	nt	nt	nt	i	nt

High-throughput results from PubChem.
